Screening results from PubChem.
An excerpt weighted towards active compounds, which were near 2.9% of everything screened.
MITF act: activators of MITF-driven TRPM1 promoter reporter, primary screen, cell-based, SK-MEL-5, luciferase, single point. SK-MEL-5 TRPM1-promoter luciferase, 24 h; % of positive control, neutral wells = 0. activation, % at 12.5 µM. 0.75% of 300,000 active;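 active = mean activation of at least 80% with every replicate also reaching 80%; inconclusive = mean reaches 80% but some replicate falls short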;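 note: 0% = neutral control wells and 100% = parthenolide positive control wells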
TRPM1 prom inh: inhibitors of MITF-dependent TRPM1 promoter reporter, primary screen, cell-based, SK-MEL-5, single point, luciferase. inhibition, % at 12.5 µM. SK-MEL-5 TRPM1 promoter luciferase, 24 h. AID 488899, 2010. 0.83% of 330,000 active;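 active = mean inhibition across replicates of 60% or more, whatever share of single replicates reaches that level; inconclusive = some that reach 60%, reason not given; inactive = mean inhibition across replicates below 60%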
PfHsp90 set2: growth inhibition of PfHsp90-expressing yeast, primary screen, antimalarial PfHsp90 inhibitor project, S. cerevisiae, BacTiter-Glo luminescence, single point, set 2; BacTiter-Glo ATP, 48 h; yeast lacking PDR1 and PDR3 efflux regulators; inhibition, % at 9.4 µM; 0.32% of 310,000 active;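 active = every replicate shows inhibition above about 80%, whatever the replicate mean, limit read from the data; inconclusive = mean inhibition reaches the set limit but some replicate falls short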;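 note: 0% = DMSO neutral controls and 100% = 20 µM radicicol positive controls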
NSD2 inh: NSD2 histone methyltransferase inhibitors, primary screen, biochemical, AlphaScreen, single concentration, set 2. inhibition, % at 12.5 µM. NSD2 peptide methylation, 120 min. 0.54% of 310,000 active. Histone-lysine N-methyltransferase NSD2 (Homo sapiens), O96028; in the data active = inhibition above about 50%
Wnt bcat act: Wnt/beta-catenin pathway activators, primary screen, cell-based, plate reader, single point; 1.2% of 300,000 active; AID 743398, 2014; activation, % at 9.35 µM; Wnt/beta-catenin reporter cell assay, activator; in the data active = activation above about 30%, passing the limit was not always enough; inconclusive = no clear call, values can overlap the other calls;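 note: 0% = neutral control wells and 100% = positive control wells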
N-glyco inh: increase of ERlucT glycosylation luciferase signal, primary screen, N-linked glycosylation inhibitor project, D54 ERlucT cells, luminescence, set 2; D54 ERlucT glycosylation luciferase reporter, 24 h; percent of 100 nM tunicamycin response; reporter increase, % at 12.5 µM; 0.23% of 360,000 active; AID 588692, 2011;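 active = mean luciferase reporter signal, scaled so untreated is 0 and the glycosylation-blocking control 100, at or above a set limit in every replicate; inconclusive = mean reaches the limit but not every replicate does; inactive = mean below the limit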;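 note: luciferase carries N-glycosylation sites so blocking glycosylation raises the light; 0% = median of neutral control wells and 100% = median of 100 nM tunicamycin wells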
* marks the source's active call; other numbers are inactive results; u = inconclusive; x = not tested or not shown.

SMILES	MITF act	TRPM1 prom inh	PfHsp90 set2	NSD2 inh	Wnt bcat act	N-glyco inh
O=C(NCc1ccccc1)C(c1ccc(F)cc1)N1CCN(c2ccccc2F)CC1 (stereo unspecified)	x	x	x	x	-2	x
CC1CCN(S(=O)(=O)c2ccc(S(=O)(=O)N3CCC4(CC3)OCCO4)cc2)CC1	3	-5	17	-3	-6	0
C=CCSc1nnc(-c2sc(-c3ccccc3)nc2C)n1C	x	-31	x	1	33*	2
O=C1Nc2ccc(Br)cc2/C1=C/C1CC=CCC1 (stereo unspecified)	-20	23	103*	-2	-2	11
CCOC(=O)c1c(C)n(-c2ccc(C)cc2)c2ccc(OCC(O)CNCCCO)cc12 (stereo unspecified)	-68	70*	23	x	-10	-5
COC(=O)c1cc2c(c3c4cc(OC)ccc4n(S(=O)(=O)c4ccc(OC)cc4)c13)C(=O)N(C1CCCCC1)C2	x	x	x	x	-3	x
Cc1ccccc1OCC(=O)Nc1cccc(C(=O)O)c1	-92	92*	3	-3	-5	-17
Cc1ccccc1NC1C=CS(=O)(=O)C1 (stereo unspecified)	6	-9	-12	1	x	1
O=c1[nH]c(-c2ccccc2)cnc1-c1ccccc1	x	x	x	x	37*	-17
O=C(c1cc(-c2cccs2)on1)N1CCN(C(c2ccccc2)c2ccccc2)CC1	-69	68*	-9	x	-3	-3
N=c1c(C(=O)NC2CCCC2)cc2c(=O)n3ccccc3nc2n1C1CCCC1	16	-14	-10	0	x	1
Nc1c(C(=O)Nc2ccc(S(=O)(=O)N3CCCC3)cc2)sc2nc3ccc(OC(F)(F)F)cc3cc12	-82	83*	-7	0	-22	100*
Cn1cccc1C(=O)N1CCN(S(=O)(=O)c2cccc3ccccc23)CC1	x	x	x	1	x	x
O=C(COc1ccc(S(=O)(=O)N2CCCC2)cc1)Nc1ccc2c(c1)OCCO2	-4	7	8	-1	-2	-2
Cc1nn(-c2ccccc2)c(/N=C/c2ccccc2O)c1-c1ccccc1	56	-51	8	35	129*	2
Cc1cc(C)cc(NC(=O)Nc2ccc(Cl)cn2)c1	0	-3	4	-1	-1	0
O=S(=O)(Nc1nc2ccccc2nc1N1CCN(c2ccccn2)CC1)c1ccc(Cl)cc1	-9	15	104*	6	10	0
Cc1nc2cc(-c3ccccc3)nn2c(N)c1-c1ccccc1	33	-28	-9	-2	6	-14
CCN(c1ccccc1)S(=O)(=O)c1ccc(C(=O)NC2CCN(Cc3ccccc3)CC2)cc1	-39	36	15	1	x	48*
COc1ccc(NC(=O)Nc2ccc3nonc3c2)cc1	x	x	x	1	39*	0
COc1ccc(CN(CCC(c2ccccc2)c2ccc(OC(C)C)cc2)C(=O)CCl)cc1OC (stereo unspecified)	-107	106*	-14	-1	-2	13
Cc1nc([N+](=O)[O-])cn1CC(O)c1ccc(Cl)cc1 (stereo unspecified)	x	-2	0	3	37*	-2
O=S(=O)(c1ccc(Cl)cc1)N1CCN(Cc2ccc(O)c3ncccc23)CC1	-64	64*	x	2	36*	-11
CCOC(=O)c1c(N2C(=O)C=CC2=O)sc(C)c1C	-58	61*	154*	x	x	2
CC(C)(C)C(=O)Cn1ncc(Cl)c(Cl)c1=O	-90	91*	6	0	-9	10
SMILES	MITF act	TRPM1 prom inh	PfHsp90 set2	NSD2 inh	Wnt bcat act	N-glyco inh
O=C(NCCc1ccccc1)OCc1cn(Cc2ccc(F)cc2)nn1	x	x	x	0	x	x
Cc1cccc(-c2cc3nc(C)cc(NCCCN(C)C)n3n2)c1	20	-15	-22	3	x	3
N#CC(=C1CCCC1)c1nc(-c2cc3ccccc3oc2=O)cs1	88*	-83	17	x	19	-5
O=C1c2ccccc2/C(=C\C#Cc2ccccn2)N1c1ccccc1	95*	-91	-17	x	18	-5
CC(C)(C)NC(=O)COc1ccc(CNCc2cccs2)cc1	-1	2	7	-2	-8	-8
O=C(OCn1ncc(Cl)c(Cl)c1=O)c1ccccc1Cl	-110	111*	61	x	x	-25
CCCCCCC(=O)N(O)C1CC(=O)N(c2ccc(F)cc2)C1=O (stereo unspecified)	x	4	109*	0	6	78*
COc1cc2c(cc1OC)C1CCc3cc4c(cc3C1N=C2)OCO4 (stereo unspecified)	x	x	x	x	51*	2
O=C(NCC1CCN(Cc2ccccc2)CC1)[C@H]1O[C@@H](n2ccc(=O)[nH]c2=O)[C@H](O)[C@@H]1O	x	x	x	x	-2	x
C[C@@H]1CN(C(=O)OC(C)(C)C)CCN1c1ccc(N2CCS(=O)(=O)CC2)c(C#N)c1	x	x	x	x	-9	x
Cc1ccccc1CC(=O)Nc1ccc2c(c1)CCC2	19	-21	4	3	4	-6
c1ccc(-c2nc3ccccc3nc2-c2ccc(CN3CCC(c4nc5ccccc5[nH]4)CC3)cc2)cc1	x	x	x	x	-1	x
CC1CCN(c2ccc(C(=O)O)cc2NS(=O)(=O)c2cccc3cccnc23)CC1	x	x	x	1	x	x
CC1(C)CN=c2s/c(=C\c3ccc(Cl)cc3)c(=O)n2C1	117*	-116	33	-12	-1	0
CCOc1ccc(NC(=O)c2ccccc2-c2ccccc2C(=O)O)cc1	85*	-88	-21	-1	13	0
COc1cc(/C=C/CO)ccc1O[C@@H]1O[C@H](CO)[C@@H](O)[C@H](O)[C@H]1O	x	x	2	x	-1	0
CCOc1cc(/C=C/c2nc3cc(C)c(C)cc3s2)ccc1OCC(=O)N1CCOCC1	-2	3	-14	0	-1	0
Cc1ccc(C(Nc2ccccc2)c2ccc3ccc(C)nc3c2O)c(C)c1 (stereo unspecified)	x	x	x	x	-4	x
CCOc1ccc(NC(=O)c2ccccc2OC)cc1	12	-18	-9	0	46*	0
Cc1ccc(C(=O)NNC(=O)C2CCN(S(=O)(=O)c3ccc(C)cc3)CC2)cc1	3	-1	-1	-2	-1	2
Cc1nc([N+](=O)[O-])c(C(=O)OCc2ccccc2Br)n1C	-8	7	-6	1	-2	-2
Cc1nc2nc(-c3cccs3)cn2nc1C	x	-40	x	2	47*	-3
Clc1ccc(OCCOc2ccc(Br)nc2Br)c(Cl)c1	x	x	x	-3	x	x
CCCCCCCCCCCCCCCC[n+]1cccc2ccccc21	-102	103*	106*	5	-12	9
